High-throughput results: PubChem, several laboratories
MEKK3 PB1 HTS: MEKK3-MEK5 PB1 interaction, increase or decrease; 290,000 tested, 1.4% active; Q99759; binding response (% of control), % at 10 µM; AID 1529; bead-based flow cytometry, Alexa488-MEK5 binding to MEKK3; actives lie on both sides; 0 = blocked by unlabeled MEK5, 100 = vehicle;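 active means binding response more than 3 SD above or below the average of its plate-row segment, actives on both sides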;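 further: Alexa488 bead fluorescence after subtracting the streptavidin-only scavenger bead signal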
MEKK2wt PB1 HTS: raises or lowers MEK5 binding to wildtype human MEKK2 PB1 domain; bead flow cytometry, Alexa488-MEK5 binding to MEKK2 WT; actives lie on both sides; 290,000 tested, 1.1% active; AID 1531; binding response (% of control), % at 10 µM; in the data active means binding response below about 67% or above about 130%
NRP1-CendR mod: NRP-1/CendR interaction modulation; inhibition, % at 25 µM; AID 602438; O14786; 360,000 tested, 0.85% active; FAM-RPARPAR peptide binding to NRP-1, fluorescence polarization;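 active means inhibition or corrected inhibition above about 18%, plus a signal ratio from 0.5 to 1.5, limit read from the data, passing the limit was not always enough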
Target sequence (O14786 whole entry, looked up): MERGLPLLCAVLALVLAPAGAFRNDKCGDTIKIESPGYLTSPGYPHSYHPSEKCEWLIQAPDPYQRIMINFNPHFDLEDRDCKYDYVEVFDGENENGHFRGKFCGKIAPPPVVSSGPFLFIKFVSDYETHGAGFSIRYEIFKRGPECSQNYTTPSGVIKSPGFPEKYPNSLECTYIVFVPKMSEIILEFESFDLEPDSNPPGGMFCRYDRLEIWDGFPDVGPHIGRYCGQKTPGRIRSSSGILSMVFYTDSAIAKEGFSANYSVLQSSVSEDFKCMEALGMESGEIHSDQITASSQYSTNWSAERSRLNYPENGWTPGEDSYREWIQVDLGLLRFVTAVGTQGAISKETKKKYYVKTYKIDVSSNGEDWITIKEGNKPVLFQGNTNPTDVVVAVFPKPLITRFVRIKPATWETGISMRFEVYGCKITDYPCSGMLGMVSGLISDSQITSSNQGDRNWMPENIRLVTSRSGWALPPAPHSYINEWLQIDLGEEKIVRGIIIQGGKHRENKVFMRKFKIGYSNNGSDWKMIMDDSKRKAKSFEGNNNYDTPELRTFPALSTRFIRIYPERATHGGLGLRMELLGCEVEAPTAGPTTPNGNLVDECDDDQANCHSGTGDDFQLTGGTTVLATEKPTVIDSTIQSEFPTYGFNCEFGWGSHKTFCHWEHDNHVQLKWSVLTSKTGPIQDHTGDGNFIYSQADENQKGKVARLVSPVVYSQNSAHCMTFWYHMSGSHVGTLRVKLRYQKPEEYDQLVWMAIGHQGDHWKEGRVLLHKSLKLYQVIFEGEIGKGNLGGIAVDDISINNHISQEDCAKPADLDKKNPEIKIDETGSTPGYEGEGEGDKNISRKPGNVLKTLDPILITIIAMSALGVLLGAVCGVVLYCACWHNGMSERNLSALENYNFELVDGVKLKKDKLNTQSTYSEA
SKN-1 inh: inhibitors of C. elegans SKN-1. C. elegans VP596 Pgst-4::GFP/RFP ratio, acrylamide-induced, 24 h. inhibition, % at 21.8 µM. 360,000 tested, 0.49% active;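 active means interference check ratio from 0.5 to 1.5 plus GFP to RFP signal ratio inhibition reaching or exceeding a fixed threshold, cut at about 30% in these data, passing the limit was not always enough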
MEKK2 mut-MEK5: signal of MEK5 binding to mutant human MEKK2 PB1 domain. bead flow cytometry, Alexa488-MEK5 binding to MEKK2 mutant. percent response, % at 10 µM. 290,000 tested, 0.35% active; in the data active means percent response above about 24%, passing the limit was not always enough
An asterisk follows results filed as active; . = not tested or not shown; ! = repeats disagree; [ ] = remark or other dose. Shown are actives, neighbours in structure and some others; about 3.2% of the full set was active somewhere.

SMILES	MEKK3 PB1 HTS	MEKK2wt PB1 HTS	NRP1-CendR mod	SKN-1 inh	MEKK2 mut-MEK5
CCC1(CC)NC(=O)N(CC(=O)OCC(=O)Nc2cc(OC)ccc2OC)C1=O	.	.	24.2*	1.7	.
CCc1cc(=O)n2c([nH]c3ccccc32)c1C#N	101.0	0.0*	-3.6	30.7	3.0
COc1ccccc1N1CCN(CCCNC(=O)C2CCCN(c3ncnc4c3nc3n4CCCCC3)C2)CC1 (stereo not drawn)	103.0	136.0*	0.0	-3.6	21.0
O=S(=O)(c1ccc(Br)cc1Cl)N1CCN(CCO)CC1	106.0	102.0	3.5	3.5	0.0
Cc1ccc(OCC(=O)Nc2ccc(C)c(S(=O)(=O)N3CCCCCC3)c2)c([N+](=O)[O-])n1	108.0	106.0	31.6*	-2.6	-41.0
O=C(NCc1cccnc1)OC1CC2CC1[C@H]1CCCCN1C2=O (stereo partly drawn)	.	.	-12.4	7.5	.
O=S1(=O)CCOC[C@H](Cc2ccccc2)N1Cc1cccc(F)c1	103.0	106.0	35.0*	0.6	4.0
COCCCNS(=O)(=O)c1ccc2c3c(cccc13)C(=O)S2	102.0	102.0	29.2*	11.5	2.0
OC[C@H]1O[C@@H](c2nc(-c3ccc(CN4CCOCC4)cc3)no2)[C@H](O)[C@@H](O)[C@H]1O	.	.	12.2	8.7	.
O=C(CCC1CCCC1)NCc1ccccn1	95.0	96.0	1.3	10.1	-1.0
O=C(CSc1nc2ncccc2[nH]1)Nc1ccc2c(c1)OCO2	98.0	99.0	4.2	8.1	-5.0
C=CCNc1nc(NCCN2CCOCC2)nc(N2CCOCC2)n1	103.0	105.0	2.9	35.0*	9.0
CN(C)c1cc(N/N=C\c2ccccc2)nc(N(C)C)n1	108.0	115.0	35.4*	13.8	3.0
COc1ccc(C2/C(=C(/O)c3ccc4c(c3)CC(C)O4)C(=O)C(=O)N2CCCn2ccnc2)cc1OC (stereo not drawn)	.	.	0.5	14.7	.
O=C(Nc1cccc(C(F)(F)F)c1)c1ccc2sc([C@H]3C[C@H](O)[C@@H](CO)O3)nc2c1	.	.	10.9	20.1	.
Cn1c(N)c(C(=O)CSc2nnc(NC3CCCCC3)s2)c(=O)n(C)c1=O	.	.	-9.4	4.1	.
COc1cc2[nH]c(=O)n3nc(-c4ccccc4)nc3c2cc1OC	102.0	99.0	-0.2	14.6	3.0
Nc1nc(-c2cccnc2)nn1C(=O)c1ccc(Cl)cc1	96.0	-3.0*	1.4	1.7	2.0
CCCCN1CC(=O)N2[C@H](c3ccc(Cl)cc3)[C@@H]3C(=O)N(CC)C(=O)[C@@H]3[C@]2(Cc2ccccc2)C1=O	101.0	104.0	17.9	-8.9	3.0
Fc1ccc(-c2nnc(Cc3ccc(Cl)cc3)o2)cc1	104.0	105.0	7.7	44.4*	-1.0
CCOc1cc(-c2ccc(N)c(OCC)c2)ccc1N	103.0	102.0	43.3*	8.0	-2.0
COCCCNC(=O)C[C@@H]1C[C@@]2(C(=O)OC)CC(C)(C)CC=C2N(Cc2cccc3ccccc23)C1=O	.	.	23.7*	19.2	.
CCC(=O)c1c[nH]c(C(=O)NCc2cccnc2)c1	103.0	104.0	22.4*	1.8	9.0
CCCCCC(=O)Nc1ccc(C2C(=O)c3ccccc3C2=O)cc1	104.0	101.0	7.4	2.1	3.0
CCCCOC(=O)Nc1ccc(N2CCCCC2)cc1	96.0	97.0	-24.4	45.5*	-1.0
SMILES	MEKK3 PB1 HTS	MEKK2wt PB1 HTS	NRP1-CendR mod	SKN-1 inh	MEKK2 mut-MEK5
CNc1nc(-c2ccc3c(c2)CCN3C(=O)c2ccccc2F)cs1	109.0	93.0	24.4*	19.8	5.0
O=C(Nc1ccc(Cl)cc1)C1Cc2c(-c3ccccc3)ccnc2O1 (stereo not drawn)	.	.	-11.6	11.3	.
CCc1ccc(OCC(=O)Nc2ccc(S(=O)(=O)N3CCCC3)cc2)c(Br)c1	89.0	90.0	9.9	14.3	-2.0
O=C1C(NS(=O)(=O)c2cccs2)=C(N2CCN(c3cccc(Cl)c3)CC2)C(=O)c2ccccc21	102.0	96.0	39.5*	9.7	-5.0
CC(=O)Nc1ccc(-c2ccnc3c2CC(C(=O)Nc2cccnc2)O3)cc1 (stereo not drawn)	.	.	27.3*	11.6	.
Nc1ccc(N2CCN(C(=O)c3cccs3)CC2)cc1	90.0	92.0	-1.1	48.2*	-3.0
O=C(CCNS(=O)(=O)c1ccc(Br)cc1)NCCc1ccc(Cl)cc1	100.0	103.0	26.6*	7.0	3.0
Fc1ccc(-c2csc(-c3ccncc3)n2)cc1	97.0	98.0	-13.6	69.9*	-7.0
